Measurements from PubChem BioAssay (Tox21).
Several values for one entry are separate records, joined by “and”; a condition that tells them apart may be missing. Equal entries are not always repeated. Records with an inconclusive call do not appear. Where a call stands in place of a potency, no number is given. More than one record can exist for a structure, and the calls need not agree. Activity calls are given as the source filed them. Unless noted, calls follow the shape of the dose curve; as a rule, active = well fitted curve in the direction sought with a large enough effect in the repeat runs; inconclusive = weak or mixed curves; inactive = no such curve, though single readings can be large; an effect the other way counts as inactive or inconclusive.

Experiments:
[1] = qHTS assay for small molecule agonists of the p53 signaling pathway (AID 651631; calls by dose curve; also: nearly all actives have a fitted effect of over 15% in size; also: potency is read from the fitted curve at half-maximal effect)
Outline: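 Testing took place in human colorectal HCT-116 cells with stable p53RE-driven beta-lactamase. After 16 h of compound exposure at 37 °C, a FRET substrate was added and fluorescence recorded 2 h later.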

[2] = qHTS assay for small molecules that induce genotoxicity in human embryonic kidney cells expressing luciferase-tagged ATAD5 (AID 651632); also: nearly all actives have a fitted effect of over 15% in size
Outline: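 Test compounds were delivered by pin tool onto HEK293T reporter cells (2,000/well) expressing ATAD5 fused to luciferase. After 16 hr at 37C, 5% CO2, Amplite was added for 30 min at room temperature and luminescence was measured.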

[3] = qHTS assay for small molecule agonists of the p53 signaling pathway - cell viability (AID 651633; calls by dose curve; also: nearly all actives have a fitted effect of over 30% in size; also: potency is read from the fitted curve at half-maximal effect)
Outline: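 p53RE-bla cells, seeded at 4,000 per well and rested 5 h at 37 C/5% CO2, received compounds in DMSO for 16 h at 37 C. CellTiter-Glo was then added, and luminescence was read after 30 min at room temperature to gauge cytotoxicity.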

[4] = qHTS assay for small molecules that induce genotoxicity in human embryonic kidney cells expressing luciferase-tagged ATAD5 - cell viability (AID 651634; calls by dose curve; also: nearly all actives have a fitted effect of over 25% in size; also: potency is read from the fitted curve at half-maximal effect)
Outline: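 Quantitative high-throughput format. HEK293T cells expressing ATAD5 fused to luciferase were plated at 2,000 cells/well and treated 15.5 hr with compound versus DMSO. Viability was determined by fluorescent live-cell protease substrate, 30 min at 37C.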

[5] = qHTS assay for small molecule disruptors of the mitochondrial membrane potential - cell viability (AID 720634; calls by dose curve; also: nearly all actives have a fitted effect of over 20% in size; also: potency is read from the fitted curve at half-maximal effect)
Outline: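 Same-well counter-screen: following the MMP dye addition, CellTiter-Glo was added to 1 hr compound-treated HepG2 cells and luminescence read after 30 min at room temperature.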

[6] = qHTS assay for small molecule disruptors of the mitochondrial membrane potential (AID 720635); also: potency is read from the fitted curve at half-maximal effect
Outline: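 HepG2 cells (2,000/well) attached overnight at 37C, then took compound for 1 hr at 37C, 5% CO2. Mito-MPS dye was added for 30 min; fluorescence was read at 490/535 nm (monomers) and 540/590 nm (aggregates).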

[7] = qHTS assay to test for compound auto fluorescence at 535 nm (green) in HepG2 cells (AID 720675)
[8] = qHTS assay to test for compound auto fluorescence at 460 nm (blue) in HEK293 cells (AID 720678)
Outline: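 Measured: blue fluorescence (Ex 405/Em 460 nm) of compound-treated HEK293 cells, incubated overnight at 37C with 5% CO2 and scaled to triamterene equivalents.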

[9] = qHTS assay to test for compound auto fluorescence at 590 nm (red) in HEK293 cells (AID 720679)
Outline: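 Using HEK293 cells at 2,000 per well, the screen added 23 nL of each compound after cell attachment and incubated overnight (37C, 5% CO2). The plate reader then captured red-label fluorescence, Ex/Em 540/590nm.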

[10] = qHTS assay to test for compound auto fluorescence at 590 nm (red) in HepG2 cells (AID 720674)
Outline: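 Rose Bengal sodium served as the red fluorophore standard. HepG2 monolayers (overnight attachment, MEM with 10% FBS) were exposed to test compounds for 1 hr at 37 C and read at Ex 540/Em 590 nm.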

| SMILES | Potency [1] | outcome [2] | Potency [3] | Potency [4] | Potency [5] | Potency [6] | outcome [7] | outcome [8] | outcome [9] | outcome [10] |
| --- | --- | --- | --- | --- | --- | --- | --- | --- | --- | --- |
| C1CCC(NC2CCCCC2)CC1 | inactive | inactive | inactive | inactive | inactive | inactive | inactive | inactive | inactive |  |
| CCCC[n+]1cccc(C)c1 | inactive | inactive | inactive | inactive | inactive | inactive | inactive | inactive | inactive |  |
| CCOP(=S)(OCC)Oc1ccc2c(C)c(Cl)c(=O)oc2c1 | inactive |  | inactive | inactive | inactive and 24.3 µM (active) | 19.5 µM (active) and 61.1 µM (active) | inactive | inactive | inactive |  |
| O=C(O)CC(O)(CC(=O)O)C(=O)O | inactive | inactive | inactive | inactive | inactive | inactive | inactive | inactive | inactive |  |
| CCCC[n+]1ccccc1C |  | inactive | inactive | inactive | inactive | inactive | inactive | inactive | inactive | inactive |
| CC(=O)[O][Hg][c]1ccccc1 | 596 nM (active) and 762 nM (active) and 1.22 µM (active) | inactive | 473 nM (active) and 382 nM (active) and 386 nM (active) | 1.68 µM (active) and 606 nM (active) and 1.37 µM (active) | 5.31 µM (active) and 1.21 µM (active) and 2.43 µM (active) | 4.73 µM (active) and 1.08 µM (active) and 1.93 µM (active) | inactive | inactive | inactive | inactive |
| Nc1ccccc1 | inactive | inactive | inactive | inactive | inactive | inactive | inactive | inactive | inactive |  |
| COc1ccc(N)cc1 | inactive | inactive | inactive | inactive | inactive | inactive | inactive | inactive | inactive |  |
| O=C(O)C(Cl)(Cl)Cl | inactive | inactive | inactive | inactive | inactive | inactive | inactive | inactive | inactive | inactive |
| Nc1ccc(-c2ccc(N)cc2)cc1 | inactive | inactive | inactive | inactive | inactive |  | inactive | inactive | inactive | inactive |
| CCC(=O)C(CC(C)N(C)C)(c1ccccc1)c1ccccc1 (configuration not stated) | inactive | inactive | inactive | inactive | inactive | inactive | inactive | inactive | inactive | inactive |
| CC[n+]1ccccc1 |  | inactive | inactive | inactive | inactive | inactive | inactive | inactive | inactive | inactive |
| N#CS | inactive |  | inactive | inactive | inactive | inactive | inactive | inactive | inactive |  |
| C[C@]12CCC(=O)C=C1CC[C@@H]1[C@@H]2CC[C@]2(C)C(=O)CC[C@@H]12 | inactive | inactive | inactive | inactive | inactive | inactive | inactive | inactive | inactive | inactive |
| COCC(=O)N(c1c(C)cccc1C)C(C)C(=O)OC (configuration not stated) | inactive | inactive | inactive | inactive | inactive | inactive | inactive | inactive | inactive | inactive |
| O=P1(N(CCCl)CCCl)NCCCO1 (configuration not stated) | inactive | inactive | inactive | inactive | inactive | inactive | inactive | inactive | inactive |  |
